Results on five compounds are retold here after the supplement of paper PMC6992640.

This assay relates to WHIM30 (cells of a triple-negative basal-like breast cancer xenograft). Description: cell viability of combination (% of vehicle); higher = less cytotoxic. Conditions: 1 µM; 72 h; partner dose: 10 nM. On the procedure: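 PDX cells were treated for 72 h with each drug at 1 µM plus carfilzomib (10 nM; 100 nM for WHIM2). Luciferase viability is expressed as percent of vehicle.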
On to `Cc1cc(C(C#N)c2ccc(Cl)cc2)c(Cl)cc1NC(=O)c1cc(I)cc(I)c1O` (stereo not given) [Closantel] + CC(C)C[C@H](NC(=O)[C@H](CCc1ccccc1)NC(=O)CN1CCOCC1)C(=O)N[C@@H](Cc1ccccc1)C(=O)N[C@@H](CC(C)C)C(=O)[C@@]1(C)CO1 [Carfilzomib], for which the “cell viability of combination” value amounted to 16.8. Regarding `Cc1cc(C(C#N)c2ccc(Cl)cc2)c(Cl)cc1NC(=O)c1cc(I)cc(I)c1[O-].[Na+]` (stereo not given) [Closantel Sodium] + CC(C)C[C@H](NC(=O)[C@H](CCc1ccccc1)NC(=O)CN1CCOCC1)C(=O)N[C@@H](Cc1ccccc1)C(=O)N[C@@H](CC(C)C)C(=O)[C@@]1(C)CO1 [Carfilzomib], the “cell viability of combination” value was determined as 17.8.

Turning to `CCCCCCCCCCCCCCCC[n+]1ccccc1.[Cl-]` [Cetylpyridinium Chloride] + CC(C)C[C@H](NC(=O)[C@H](CCc1ccccc1)NC(=O)CN1CCOCC1)C(=O)N[C@@H](Cc1ccccc1)C(=O)N[C@@H](CC(C)C)C(=O)[C@@]1(C)CO1 [Carfilzomib], the “cell viability of combination” value turned out to be 11.9.

Consider `CCCCCCCCCCCCCCCC[N+](C)(C)C.[Br-]` [Cetrimonium Bromide (CTAB)] + CC(C)C[C@H](NC(=O)[C@H](CCc1ccccc1)NC(=O)CN1CCOCC1)C(=O)N[C@@H](Cc1ccccc1)C(=O)N[C@@H](CC(C)C)C(=O)[C@@]1(C)CO1 [Carfilzomib], for which the “cell viability of combination” value worked out at 12. For `CCCCCCCCCCCC[N+](C)(C)CCOc1ccccc1.[Br-]` [Domiphen Bromide] + CC(C)C[C@H](NC(=O)[C@H](CCc1ccccc1)NC(=O)CN1CCOCC1)C(=O)N[C@@H](Cc1ccccc1)C(=O)N[C@@H](CC(C)C)C(=O)[C@@]1(C)CO1 [Carfilzomib], the “cell viability of combination” value is 9.06.
